Source: PubChem (National Center for Advancing Translational Sciences (NCATS))
Sampled rows, rich in hits. Any-hit rate of the full collection: about 19%.
SW480 rereplic – induces DNA re-replication in SW480 colon adenocarcinoma cells; Potency, µM (highest dose often 46.1 µM), for the others: at the highest dose re-replication activation, actives largely listed as activators; 340,000 compounds, 1.8% hits; AID 624297; SW480 DNA re-replication, Hoechst DNA content imaging, 48 h; further: potency means the concentration at half of the fitted maximal effect; % of control where 0% means no effect; nearly all actives have a fitted effect of over 55% in size
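DNA re-replication was detected as more nuclei of elevated Hoechst intensity after 48 hr exposure to compound (23 nL pinned per well of 250 cells).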
IL-1B inflam inh – inhibitors of inflammasome signaling (IL-1 beta secretion). activity change, % at 57.5 µM. 360,000 compounds, 4.7% hits. THP-1 LPS/ATP IL-1B secretion, AlphaLISA, 16 h; stronger effect = lower value. AID 743279; in the data active means activity change below about -50%; inconclusive means mostly about -30% to -49%; further: on the % scale 0 is the no-effect control and ±100 the full control effect
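Secreted IL-1B measured by AlphaLISA bead assay after 16 h compound exposure of THP-1 cells; compounds (final up to 57.5 uM) added 1 h before LPS (250 ng/mL) and ATP (1.25 mM) stimulation; lower signal means less secretion.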
TDP1 cell CPT – DT40-hTDP1 cell growth loss with CPT. chicken DT40 Tdp1-/-;hTDP1 cells + 20 nM CPT, ATP luminescence, 48 h. Potency, µM (top dose mostly 46.2 µM), for the others: top-dose activity change, negative = growth inhibition, usual class: inhibitors. 420,000 compounds, 12% hits; further: potency means the concentration at half of the fitted maximal effect; on the % scale 0 is the no-effect control and ±100 the full control effect; nearly all actives have a fitted effect of over 55% in size
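Chicken DT40 Tdp1-/- cells stably complemented with human TDP1 were seeded at 400 cells/well in medium containing 20 nM camptothecin, exposed to pin-transferred compounds, and grown at 37 °C for at least 48 hr. Viability was read as ATP luminescence.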
BCR signal inh – chronic active BCR signaling inhibition. ABC-DLBCL IkBa-CBG/CBR reporter, luminescence ratio, 4 h. Potency, µM (series often up to 46.1 µM), for the others: at the top dose activity change, negative = inhibition, most hits filed as inhibitors. 340,000 compounds, 0.05% hits. AID 493014; active means well fitted inhibition curve with a large enough effect in the signal ratio, with a control signal flat, not every such curve was filed as active; inconclusive means small, poorly fitted or top-dose-only effect, or effect the other way, or a change in a side signal; the % refers to the signal ratio;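 further: potency means the concentration at half of the fitted maximal effect; plate controls were basal doxycycline-induced cells for no effect and cells given 10 µM MG132 for full effect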
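Doxycycline induced both beetle luciferases in TMD8 lymphoma cells; IKK-driven degradation limits the IkappaBalpha-fused green signal, while red luminescence normalises for cell number and nonspecific effects. Compounds tested up to 46 uM, 4 hrs.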
MCF10A rerep – DNA re-replication induction in MCF 10a cells; 350,000 compounds, 2.9% hits; MCF 10A DNA re-replication, Hoechst nuclear intensity, 48 h; Potency, µM (top dose mostly 46.1 µM), for the others: top-dose activity, positive = re-replication, hits mostly activators; further: potency means the concentration at half of the fitted maximal effect; % of control where 0% means no effect; nearly all actives have a fitted effect of over 50% in size
TDP1 cell noCPT – qHTS for Inhibitors of human tyrosyl-DNA phosphodiesterase 1 (TDP1): qHTS in cells in absence of CPT. Potency, µM (top dose mostly 46.2 µM), for inactives: top-dose activity change, negative = growth inhibition, most hits filed as inhibitors. 420,000 compounds, 15% hits. AID 686978, 2013. DT40 Tdp1-/- hTDP1 cells, no CPT, ATP luminescence, 48 h; further: potency means the concentration at half of the fitted maximal effect; on the % scale 0 is the no-effect control and ±100 the full control effect; nearly all actives have a fitted effect of over 55% in size
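No-CPT arm: Tdp1-/-;hTDP1 DT40 cells (400/well) plus compounds, incubated ≥48 hr at 37 °C. Readout CellTiter-Glo luminescence.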
* marks the source's active call; other numbers are inactive results; u = inconclusive; x = no result given; [ ] = remark or other dose. Unless noted, the call rests on the fitted dose curve; in most records, active means well fitted curve in the direction sought with a large enough effect; inconclusive means small, poorly fitted or top-dose-only effect, or another doubt; inactive means no such curve, though single readings can be large; an effect the other way counts as inactive or inconclusive.

SMILES | SW480 rereplic | IL-1B inflam inh | TDP1 cell CPT | BCR signal inh | MCF10A rerep | TDP1 cell noCPT
Cc1ccc(-c2cn3c(n2)sc2cc(C(=O)N4CCCCC4)ccc23)cc1 | x | x | -79% | x | x | 16µM*
O=C(c1cnccn1)N1CCC2(CCCN(c3ccncc3)C2)CC1 | x | x | 2% | x | x | -12%
CCOC(=O)[C@@H]1[C@H]2COc3ccccc3[C@@H]2N2C(=O)N(c3cccc(C)c3)C(=O)[C@]12C | -5% | -19 | u | -15% | 13% | u
CC1Cc2cc(S(=O)(=O)N3CCCCC3C)ccc2N1C(=O)C1CCC1 (centres undefined) | 0% | 10 | u | 16% | u | u
CCCNC(=O)C1(C)CCN(C(=O)c2oc3ccccc3c2C)C1 (centres undefined) | x | 15 | -8% | x | x | -15%
COc1ccc(Cn2nnnc2CN2CCC(O)(c3ccc(F)cc3)CC2)cc1 | -6% | -7 | 4% | -1% | -4% | u
CN(C(=O)C1CCCN(c2ncnc3c2nc2n3CCCCC2)C1)c1cccc(Cl)c1 (centres undefined) | -18% | -5 | 13µM* | 4% | 1% | 12µM*
CCN(C(=O)COC(=O)c1ccccc1NCCO)c1cccc2ccccc12 | u | u | -29% | -27% | u | 18µM*
CCOC(=O)c1sc(NC(=O)c2ccc(Cl)s2)cc1C | -5% | u | -16% | u | u | 1%
COc1ccc(Nc2nc(N3CCCC3)c3ccccc3n2)cc1 | -1% | -101* | 2.6µM* | 3% | u | 3.3µM*
Cc1cc(C(=O)Nc2ccc3ccccc3c2)c(C)o1 | 4% | -23 | -19% | u | -1% | u
CCOc1ccc(C(=O)Nc2cccc(OCc3cc(=O)n4cc(C)sc4n3)c2)cc1 | x | x | -9% | x | x | -17%
O=C(NNc1nc(-c2ccc(Cl)cc2)cs1)c1ccco1 | u | -27 | 18µM* | 5% | u | 10µM*
Cc1oc(-c2ccc(Cl)cc2)nc1CS(=O)CC(=O)NC1CCCC1 (centres undefined) | -30% | 2 | -27% | -2% | -3% | 10%
CN(CCOc1ccccc1)CC(=O)Nc1ccc(S(=O)(=O)N2CCCC2)cc1 | -32% | 0 | u | u | u | u
COc1ccc(NC(=O)Cc2ccc(Cl)cc2)cc1NC(=O)c1ccco1 | 8% | -56* | -29% | 8% | 11% | u
Cc1cc(C)c(NC(=O)Cc2ccc(-n3c(C)nc4cccnc43)cc2)c(C)c1 | x | x | 18µM* | x | x | 21µM*
COC(=O)c1ccc(C(=O)OC)c(NC(=O)c2cnn3c(C(F)F)cc(-c4ccc(C)cc4)nc23)c1 | x | x | -19% | x | x | 1%
CC(=O)Nc1nnc(S(=O)(=O)N2CCN(c3ccc(Cl)cc3[N+](=O)[O-])CC2)s1 | 24% | -25 | -19% | 3% | 3% | 17%
CCN(CC(=O)NCc1ccc(Cl)cc1)C(=O)c1cc2ccccc2o1 | -13% | -3 | 0% | 2% | 4% | -28%
CNCCN(C)c1nc(-c2cccs2)nc2ccccc12 | x | x | u | x | x | 22µM*
Cc1c(C(=O)N/N=C/C(C)C)[nH]c2c([N+](=O)[O-])cccc12 | u | 80 | 4% | u | 21µM* | 23µM*
CC(=O)Nc1ccc(S(=O)(=O)NC2(C(F)(F)F)C(=O)Nc3c2c(=O)[nH]c(=O)n3-c2ccc(C)c(C)c2)cc1 (centres undefined) | x | x | 2% | x | x | -1%
Cc1ccc(-c2ccc(/C=C3\SC(N4CCOCC4)=NC3=O)o2)cc1 | 18µM* | -95* | 10µM* | 1% | 23µM* | 9.2µM*
COc1ccc(-n2cc(CNC3CCN(C)CC3)c(-c3cccc(F)c3)n2)cc1 | -2%[1.84 µM] | -63* | 15µM* | u | 21µM* | 15µM*
SMILES | SW480 rereplic | IL-1B inflam inh | TDP1 cell CPT | BCR signal inh | MCF10A rerep | TDP1 cell noCPT
O=C1C(=O)N(Cc2ccncc2)C(c2ccccc2F)/C1=C(\O)c1ccc2c(c1)OCCO2 (centres undefined) | 1% | -6 | -15% | -5% | 1% | 17%
Cc1ccnc2ccc(I)cc12 | x | x | u | x | x | -23%
COc1ccc(Nc2ccccc2C(=O)O)cc1 | u | 52 | -2% | -2% | -9% | 2%
O=C(N/N=C/c1ccsc1)c1cc(-c2cccs2)nc2ccccc12 | 6.5µM* | 7 | 10µM* | u | 5.8µM* | 8.2µM*
N#Cc1ccccc1S(=O)(=O)N1CCN(C(=O)CN(Cc2ccco2)Cc2cccs2)CC1 | x | -17 | u | x | x | 16µM*
CNC(C)C#Cc1ccc2sc3cccc(OC)c3c(=O)c2c1 (centres undefined) | 7.3µM* | -80* | u | u | u | 15µM*
Cc1ccnc(NC(=O)CN(C)S(=O)(=O)c2cccc3nsnc23)c1 | -2% | -2 | u | 2% | -11% | 7.3µM*
COc1cccc(N/C(C)=C/C(=O)c2ccc(Br)cc2)c1 | 0% | -8 | -27% | u | 21µM* | -25%
CN1c2ccccc2C(O)=C(C(=S)Nc2ccccc2)S1(=O)=O | -10% | 52 | 18µM* | u | 7% | 26µM*
CCOc1ccc2c(c1)C(C)=CC(C)(C)N2S(=O)(=O)c1ccc(NC(C)=O)cc1 | u | 66 | 1µM* | u | u | 1.3µM*
Cn1c(C(=O)OC(C(=O)NCC2CCCO2)c2cccnc2)cc2sccc21 (centres undefined) | 1.3µM* | -18 | -5% | -10% | u | -38%
CC(C)C[C@H]1CN([C@@H](Cc2ccccc2)CN2CCC[C@H]2CN2C(=O)C(=O)NC[C@@H]2Cc2ccc(O)cc2)C(=O)C(=O)N1CC1CCCCC1 | x | -94* | u | x | x | u
CCn1c(/C(C#N)=C/c2ccccc2Cl)nc2ccccc21 | x | x | u | u | x | 26µM*
NC(=NC1C2CC3CC(C2)CC1C3)Nc1ccc(I)cc1 (centres undefined) | x | x | 4.1µM* | x | x | 3.7µM*
CSc1ncccc1C(=O)N1CCN(S(=O)(=O)c2cc(C)ccc2C)CC1 | 3% | -5 | -12% | -2% | 7% | -28%
COC(=O)c1ccc(OCCOCCOc2cccc3ccc(C)nc23)cc1 | 1% | -8 | u | u | 1% | 23µM*
Cc1cc(=O)n(CC(=O)NCCN2CCOCC2)c2c1c(C)nn2-c1ccccc1 | 0% | 44 | -9% | -1% | 0% | 12%
Cc1c[nH]c2cccc(OCC(CNC(C)(C)C)OC(=O)c3ccccc3)c12 (centres undefined) | 4% | -2 | -16% | u | 0% | -27%
Cc1cccnc1NC(=O)NC(=O)c1ccc(C(C)(C)C)s1 | 2% | -13 | u | 0% | 0% | 16µM*
Cc1cc(NC(=O)CN2C(=O)/C(=C/c3ccc(C(C)C)cc3)SC2=S)no1 | x | -6 | u | x | x | u
COc1cc(/C=C/C(=O)OC(C)C(=O)c2ccccc2)cc(OC)c1OC (centres undefined) | 3% | -7 | 21µM* | -10% | -1% | 15µM*
